# Results filed as inconclusive are left out. Calls of active or inactive are those of the source.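 The calls were made as follows, unless noted: active = normalized viability below 100% at a tested concentration; inactive = the rest.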
# Legend:
# [1] = growth inhibition of DIPG glioma cells, dose response, cell-based, SU-DIPG-XIII, MIPE5.0, CellTiter-Glo, qHTS (AID 1347064; cut-off not given, nearly all actives have AC50 up to about 23 µM); details: SU-DIPG-XIII viability, CellTiter-Glo ATP luminescence
# [2] = SU-DIPG-VI glioma cell viability, MIPE4.0 library, CellTiter-Glo luminescence, qHTS (AID 1347066; cut-off not given, nearly all actives have AC50 up to about 30 µM;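 also: cells exposed to compound for 48 hours before readout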); details: CellTiter-Glo ATP luminescence
# [3] = JHH-DIPG-1 glioma cell viability, MIPE5.0 library, CellTiter-Glo luminescence, qHTS (AID 1347067; cut-off not given, nearly all actives have AC50 up to about 26 µM;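 also: cells exposed to compound for 48 hours before readout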); details: JHH-DIPG-1 glioma viability, CellTiter-Glo ATP luminescence
# [4] = SU-DIPG-XXV glioma cell viability, MIPE5.0 library, qHTS (AID 1347068; cut-off not given, nearly all actives have IC50 up to about 30 µM)
# [5] = sensitizers of A549 cells to miR-34 induction, primary screen, imaging, A549 dox-inducible miR-34, nuclei and caspase counts (AID 1347080;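 active = compounds whose cell count with miR-34 switched on is under 0.7 times the count with it off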); details: A549 miR-34 inducible, Hoechst nuclei count, 48 h
# [6] = survival rescue of mitochondrial mutant cells in low glucose, primary screen, MELAS cybrids, Rieske KO mouse fibroblasts, CellTiter-Glo (AID 1508586;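 active = mean z-score across replicates of 1.96 or higher in either the MELAS or the Rieske mutant cell line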;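 also: z relative to plate mean and SD of compound and empty wells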)
# [7] = ovarian cancer cell viability with rucaparib, profiling panel, oncology-focused library, rucaparib conditional (AID 1508598); details: patient-derived ovarian cancer cells, CellTiter-Glo viability, 144 h, stronger effect = lower value
smiles,measurement,setting,value
Cc1ccc2nc(NC(=O)CSc3nc4c(c(=O)n3-c3ccccc3)SCC4)sc2c1,outcome,[1],inactive
same,outcome,[2],inactive
same,outcome,[3],inactive
same,outcome,[4],inactive
same,fold change,"[5]; stronger effect = lower value, cell number ratio, induced over uninduced",1.08 (inactive)
same,fold change,[5]; measured here: relative caspase fold change +Dox/-Dox,1.26
same,cell count,"[5]; measured here: total cells with miR-34 induction, stronger effect = lower value",7960
same,cell count,[5]; measured here: total cells without miR-34 induction,7340
same,z-score,"[6]; MELAS cybrid survival, CellTiter-Glo 48 h, stronger effect = higher value",-0.206 (inactive)
same,z-score,"[6]; Rieske KO mouse fibroblast survival, CellTiter-Glo 72 h",-0.109
same,viability,"[7]; at 0.000305 µM, OCI-C5x cells, with rucaparib 10 µM, 100% = cells with rucaparib alone",116% (inactive)
same,viability,"[7]; at 0.000305 µM, OCI-C5x cells, without rucaparib",106% (inactive)
same,viability,"[7]; at 0.000305 µM, OCI-P5x cells, with rucaparib 20 µM, 100% = cells with rucaparib alone",106% (inactive)
same,viability,"[7]; at 0.000305 µM, OCI-P5x cells, without rucaparib",100% (inactive)
same,viability,"[7]; at 0.00122 µM, OCI-C5x cells, with rucaparib 10 µM, 100% = cells with rucaparib alone",113% (inactive)
same,viability,"[7]; at 0.00122 µM, OCI-C5x cells, without rucaparib",109% (inactive)
same,viability,"[7]; at 0.00122 µM, OCI-P5x cells, with rucaparib 20 µM, 100% = cells with rucaparib alone",102% (inactive)
same,viability,"[7]; at 0.00122 µM, OCI-P5x cells, without rucaparib",101% (inactive)
same,viability,"[7]; at 0.00488 µM, OCI-C5x cells, with rucaparib 10 µM, 100% = cells with rucaparib alone",113% (inactive)
same,viability,"[7]; at 0.00488 µM, OCI-C5x cells, without rucaparib",118% (inactive)
same,viability,"[7]; at 0.00488 µM, OCI-P5x cells, with rucaparib 20 µM, 100% = cells with rucaparib alone",107% (inactive)
same,viability,"[7]; at 0.00488 µM, OCI-P5x cells, without rucaparib",95.3% (active)
same,viability,"[7]; at 0.0195 µM, OCI-C5x cells, with rucaparib 10 µM, 100% = cells with rucaparib alone",116% (inactive)
same,viability,"[7]; at 0.0195 µM, OCI-C5x cells, without rucaparib",114% (inactive)
same,viability,"[7]; at 0.0195 µM, OCI-P5x cells, with rucaparib 20 µM, 100% = cells with rucaparib alone",105% (inactive)
same,viability,"[7]; at 0.0195 µM, OCI-P5x cells, without rucaparib",99.2% (active)
same,viability,"[7]; at 0.0781 µM, OCI-C5x cells, with rucaparib 10 µM, 100% = cells with rucaparib alone",112% (inactive)
same,viability,"[7]; at 0.0781 µM, OCI-C5x cells, without rucaparib",115% (inactive)
same,viability,"[7]; at 0.0781 µM, OCI-P5x cells, with rucaparib 20 µM, 100% = cells with rucaparib alone",101% (inactive)
same,viability,"[7]; at 0.0781 µM, OCI-P5x cells, without rucaparib",99.7% (active)
same,viability,"[7]; at 0.313 µM, OCI-C5x cells, with rucaparib 10 µM, 100% = cells with rucaparib alone",112% (inactive)
same,viability,"[7]; at 0.313 µM, OCI-C5x cells, without rucaparib",115% (inactive)
same,viability,"[7]; at 0.313 µM, OCI-P5x cells, with rucaparib 20 µM, 100% = cells with rucaparib alone",106% (inactive)
same,viability,"[7]; at 0.313 µM, OCI-P5x cells, without rucaparib",94.9% (active)
same,viability,"[7]; at 1.25 µM, OCI-C5x cells, with rucaparib 10 µM, 100% = cells with rucaparib alone",117% (inactive)
same,viability,"[7]; at 1.25 µM, OCI-C5x cells, without rucaparib",114% (inactive)
same,viability,"[7]; at 1.25 µM, OCI-P5x cells, with rucaparib 20 µM, 100% = cells with rucaparib alone",97.6% (active)
same,viability,"[7]; at 1.25 µM, OCI-P5x cells, without rucaparib",97.1% (active)
same,viability,"[7]; at 5 µM, OCI-C5x cells, with rucaparib 10 µM, 100% = cells with rucaparib alone",164% (inactive)
same,viability,"[7]; at 5 µM, OCI-C5x cells, without rucaparib",162% (inactive)
same,viability,"[7]; at 5 µM, OCI-P5x cells, with rucaparib 20 µM, 100% = cells with rucaparib alone",76.9% (active)
same,viability,"[7]; at 5 µM, OCI-P5x cells, without rucaparib",95.4% (active)
